# From the OligoGym collection
# Biological target: PLEKHA8
# Test: pooled miR-30 sensor sort-seq; sequence = guide strand
# Details: shRNA
# Also: reference of the scale not given here.
row,Sequence,sensor-assay potency score (higher = more potent)
1,ATTTCCAACAAGATCCATCTTA,0.673
2,TTTCCAACAAGATCCATCTTAA,-0.407
3,ATTATCTACAGAATGAACTTGA,1.24
4,TTCAGCAAACTCTTTCTCCTTC,0.589
5,AATATTTCCAACAAGATCCATC,-1.17
6,TATCTACAGAATGAACTTGAAT,-1.22
7,TAGGGCTGTCTGGATATCCTTC,-0.391
8,TTGAATTTCACAGACTGCCATT,-0.888
9,TAATATTTCCAACAAGATCCAT,-0.589
10,TAATAGGACAATATTCCCCCAC,-0.473
11,TTCCATTCCATCTTCCTTCCTT,0.675
12,TTCACAAGTGCTCAACTCCATT,-1.47

# Biological target: PLEKHB1
# Test: as above
# Details: shRNA
row,Sequence,sensor-assay potency score (higher = more potent)
1,TATGTCACGGACATTGAAGTGG,-0.329
2,TCATCCTTGGTCTCCGCACAGA,-1.23
3,TCGTAGTAGTCTTGGTACGGGC,-1.27
4,TTGAAGTGGATGAGCACACGGT,-0.311
5,TGAAGTGGATGAGCACACGGTC,-1.12
6,TAGGGCATCATCCTTGGTCTCC,-0.411
7,TTCCCGTAGGTTCACAGTCAGC,-1.99
8,TAGTAGCTGCGGACATACGTGG,-1.12
9,TAGGGCGGTCCGTAGTAGCTGC,-0.166
10,TCTGTCTCCACAGCCAGCCGCC,-1.23
11,TAGTAGTCTTGGTACGGGCTGT,-0.059
12,TCTCATCGTGGTAGTATCCCAG,-0.247

# Biological target: PLEKHJ1
# Test: as above
# Details: shRNA
row,Sequence,sensor-assay potency score (higher = more potent)
1,TTATTTGAACAGAACAAGCACC,-0.886
2,TTTGAACAGAACAAGCACCCTG,0.823
3,TAGAAGATGAGGCTTCTCCGCA,-0.0375
4,TGACACTGCTCCTCGCTGCTGC,-0.0748
5,TTTATTTGAACAGAACAAGCAC,0.502
6,ATGAACTCGTAGCTGGCCCGAC,-0.947
7,TCAGGGTCCTCAATGAAGCTGA,-0.114
8,TATGCCGAACTGTTCCAGGGGG,-0.541
9,TTCGTTCCTGTAGAAGATGAGG,-0.827
10,TTCCTGTAGAAGATGAGGCTTC,0.247
11,TGTACATTCATTCAGCACGGGG,-1.25
12,TTGAACAGAACAAGCACCCTGG,0.692

# Biological target: PLEKHN1
# Test: as above
# Details: shRNA
row,Sequence,sensor-assay potency score (higher = more potent)
1,TAGCTCCAGGTAGCAGTCGCTG,-1.67
2,TTCTTGGAGAGCAAGTAGGGGC,-0.773
3,TAGTGGAAGAGCTTGTTGGCGG,-0.587
4,TCCAGGTCCAGGATGTCCGTGC,-1.12
